Source: PubChem
A selection: hits, their analogues and other compounds. The true share with any hit is near 3.9%.
HIF-2a block = HIF-2a inhibition. 0.72% of 360,000 active. 786-0 RCC cells HIF-2a reporter, luciferase luminescence, overnight. inhibition, % at 18.8 µM. AID 624352;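 active = inhibition of the luminescence signal of 40% or more relative to plate controls, in a single-dose primary screen at 18.75 µM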
TROY NFkB inh = TROY signaling inhibition; Q293 LMP1-TROYcd NF-kB luciferase reporter, 4 h; inhibition, % at 10 µM; 0.98% of 360,000 active; AID 1347056;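 active = compounds whose plate-normalised and pattern-corrected inhibition of the luciferase reporter signal at the single screening dose is 50% or more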
HSP90 inh = HSP90 refolding inhibition in rabbit reticulocyte lysate. 0.91% of 290,000 active. inhibition, % at 5.6 µM. luciferase refolding luminescence, 3 h;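 active = inhibition above the screen-wide mean plus 3 SD, computed separately per campaign, cut at about 16% in these data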;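 note: 0% = DMSO wells and 100% = 60 µM geldanamycin wells; inhibitors lower the luminescence because luciferase stays unfolded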
aSyn 5UTR inh = 5' untranslated region of α-synuclein, MLPCN primary screen | alpha-synuclein 5'UTR reporter, inhibitor activity | inhibition, % (tested at 7.5 µM) | 0.82% of 300,000 active | AID 1813; in the data active = inhibition above about 60%;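 note: H4 neuroglioblastoma cells stably carrying SNCA 5'UTR luciferase fusion; 0% = DMSO wells and 100% = positive control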
TWEAK Fn14 block = blocks TWEAK-Fn14 interaction in a reporter cell assay. TWEAK-stimulated Fn14 reporter cells, luciferase luminescence, 8 h. inhibition, % at 10 µM. 2% of 360,000 active. AID 1159606; in the data active = inhibition above about 50%
C8 TRAIL sens = caspase-8 TRAIL sensitization; inhibition (viability loss, TRAIL sensitization), % at 10 µM; 1% of 360,000 active; NB7+C8 cells + TRAIL, ATPlite viability luminescence; AID 624354;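 active = compounds causing at least 50% loss of cell viability in the single-dose screen, relative to plate controls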
* hit, by the source's call.

Screening C=CCC[C@H](Cc1ccc(F)cc1)C(=O)OC[C@H](Cc1c[nH]c2ccccc12)NC(=O)[C@H](CC=C)CC(=O)N(CCO)Cc1ccccc1 returned HIF-2a block -2, TROY NFkB inh 33, TWEAK Fn14 block 57* and C8 TRAIL sens 26.
`O=C(O)c1ccccc1-c1ccccc1C(=O)Nc1nc2ccccc2s1` gave HIF-2a block 6, TROY NFkB inh -16, HSP90 inh -1, aSyn 5UTR inh 12, TWEAK Fn14 block 6 and C8 TRAIL sens 10.
Screening CCOc1ccc(C2OCCC(C)O2)cc1OC (stereo not drawn) returned HIF-2a block 15, TROY NFkB inh -6, TWEAK Fn14 block 5 and C8 TRAIL sens -16.
`Cc1oc2cc3c(C(=O)N4CCN(c5ccccc5)CC4)c(C)oc3cc2c1C(=O)N1CCN(c2ccccc2)CC1` gave HSP90 inh -2.
Screening O=C(CN1C(=O)/C(=C2\SC(=S)N(C3CCS(=O)(=O)C3)C2=O)c2ccccc21)Nc1ccc(F)cc1 (stereo not drawn) returned HIF-2a block 15, TROY NFkB inh -9, HSP90 inh -2, aSyn 5UTR inh 3, TWEAK Fn14 block 78* and C8 TRAIL sens 5.
O=C(NCc1ccccc1)C(c1ccco1)N1CCN(c2ccccc2F)CC1 (stereo not drawn) was read as HIF-2a block -4 and C8 TRAIL sens -3.
For Cn1nc(-c2ccc(OCC(=O)Nc3ccccc3)cc2)c2ccccc2c1=O the results were HIF-2a block -11, TROY NFkB inh 15, HSP90 inh 0, aSyn 5UTR inh 24, TWEAK Fn14 block 53* and C8 TRAIL sens 6.
`O=C(CSC(=S)N1CCCC1)N(Cc1nnc(-c2ccccc2Cl)o1)C1CC1` gave HIF-2a block 7, TROY NFkB inh -12, TWEAK Fn14 block -24 and C8 TRAIL sens 1.
CC(=O)NCCNc1nc2cc(-c3ccc(Cl)cc3C)sc2c(=O)n1C was read as HIF-2a block -24, TROY NFkB inh 3, TWEAK Fn14 block 7 and C8 TRAIL sens 7.
Screening CC(C)(C)S(=O)N1Cc2cc(C(=O)N3CCc4ccccc4C3)nc(-c3cccc(-c4ccncc4)c3)c2[C@H]1CCO (stereo partly drawn) returned HIF-2a block 13, TROY NFkB inh -18, TWEAK Fn14 block -23 and C8 TRAIL sens -15.
`O=C(CN(Cc1cccs1)S(=O)(=O)c1ccc(S(=O)(=O)NC2CCCCC2)cc1)Nc1ccccc1` gave HIF-2a block 16, TROY NFkB inh 27, HSP90 inh 3, aSyn 5UTR inh -3, TWEAK Fn14 block 69* and C8 TRAIL sens -1.
O=C1c2cccc3c([N+](=O)[O-])ccc(c23)C(=O)N1O was read as HIF-2a block -1, TROY NFkB inh 12, HSP90 inh -2, aSyn 5UTR inh -35, TWEAK Fn14 block -19 and C8 TRAIL sens 45.
Screening O=C(O)CCCc1ccc2c(c1)CCc1ccccc1-2 returned HIF-2a block 68*, TROY NFkB inh 27, aSyn 5UTR inh 109*, TWEAK Fn14 block 56* and C8 TRAIL sens 5.
Screening O=C1NC[C@H](CCCCN2C[C@H](Cc3ccc(O)cc3)N(Cc3ccccc3)C(=O)C2=O)N(CCc2ccc(O)cc2)C1=O returned HIF-2a block 7, TROY NFkB inh -6, TWEAK Fn14 block -6 and C8 TRAIL sens 2.
Screening NC(=O)Cc1ccc(OCc2nn[nH]n2)cc1 returned HIF-2a block 4, TROY NFkB inh 3, TWEAK Fn14 block 1 and C8 TRAIL sens -3.
COc1ccc2[nH]c3c(N4CCC(O)(c5cccc(C(F)(F)F)c5)CC4)ncnc3c2c1 was read as HIF-2a block -7, TROY NFkB inh 64*, HSP90 inh -1, aSyn 5UTR inh -54, TWEAK Fn14 block 75* and C8 TRAIL sens 27.
Screening O=C(Nc1nc2ccc(F)cc2s1)C1CC(=O)N(c2ccc3c(c2)OCCO3)C1 (stereo not drawn) returned HIF-2a block -17, TROY NFkB inh -12, TWEAK Fn14 block 55* and C8 TRAIL sens 3.
Screening Cc1ccc(S(=O)(=O)N2CCN(c3cc4c(cc3[N+](=O)[O-])n(C)c(=O)n4C)CC2)cc1 returned HIF-2a block -37, TROY NFkB inh 51*, HSP90 inh 2, aSyn 5UTR inh 1, TWEAK Fn14 block 35 and C8 TRAIL sens 20.
`COc1ccc(-c2csc3ncn(-c4ccccc4)c(=O)c23)cc1OC` gave HIF-2a block 25, TROY NFkB inh 7, HSP90 inh -2, aSyn 5UTR inh 8, TWEAK Fn14 block -7 and C8 TRAIL sens 4.
Screening COc1ccc2c(c1OC)C(=O)OC2Nc1nc(-c2ccc(-c3ccccc3)cc2)cs1 (stereo not drawn) returned HIF-2a block -234, TROY NFkB inh -97, HSP90 inh -2, aSyn 5UTR inh -233, TWEAK Fn14 block 40 and C8 TRAIL sens 62*.
For COc1ccc(C2C(C(=O)N3CCN(c4ccccc4)CC3)c3ccccc3C(=O)N2C)cc1 (stereo not drawn) the results were HIF-2a block 17, TROY NFkB inh 1, HSP90 inh 2, aSyn 5UTR inh -2, TWEAK Fn14 block 17 and C8 TRAIL sens 59*.
For Cc1cc(C(=O)CSc2nnnn2C)c(C)n1-c1ccc2c(c1)OCCO2 the results were HIF-2a block -198, TROY NFkB inh 52*, HSP90 inh 0, aSyn 5UTR inh -125, TWEAK Fn14 block 22 and C8 TRAIL sens -4.
Cc1ccc(S(=O)(=O)Nc2ccc3c(c2)OCCO3)cc1C was read as HIF-2a block 40, TROY NFkB inh 80*, HSP90 inh 13, aSyn 5UTR inh -12, TWEAK Fn14 block 87* and C8 TRAIL sens -4.
OCCCNc1ncnc2c1cnn2-c1ccc(Cl)cc1 was read as HIF-2a block -127, TROY NFkB inh 15, HSP90 inh 16*, aSyn 5UTR inh 32, TWEAK Fn14 block 68* and C8 TRAIL sens 30.
For COc1ccc(CCNC(=O)c2ccc(Cl)c(S(=O)(=O)N(C)c3ccccc3)c2)cc1 the results were HIF-2a block 23, TROY NFkB inh 53*, HSP90 inh 0, aSyn 5UTR inh 26, TWEAK Fn14 block 58* and C8 TRAIL sens 3.
For O=C(Nc1cccc(Cl)c1)C1C2CCC3C(CCC21)C3(Cl)Cl (stereo not drawn) the results were HIF-2a block -76, TROY NFkB inh 44, HSP90 inh -1, aSyn 5UTR inh -18, TWEAK Fn14 block 62* and C8 TRAIL sens 10.
`CC(=O)c1ccc(N2CCN(C(=O)CNS(=O)(=O)c3ccc4c(c3)OCCCO4)CC2)c(F)c1` gave HIF-2a block 12, TROY NFkB inh 2, TWEAK Fn14 block 3 and C8 TRAIL sens 21.
CC1CCC(NC(=O)CN2C(=O)C3CC=CCC3C2=O)CC1 (stereo not drawn) was read as HIF-2a block -5, TROY NFkB inh -9, TWEAK Fn14 block 1 and C8 TRAIL sens -8.
`CCN(CC(=O)NCc1ccc(Cl)cc1)C(=O)CN1C(=O)NC(C)(c2ccccc2)C1=O` (stereo not drawn) gave HIF-2a block 4, TROY NFkB inh -25, HSP90 inh 2, aSyn 5UTR inh 1, TWEAK Fn14 block -4 and C8 TRAIL sens 3.
O=c1[nH]c(NCc2ccccc2)nc2c1CCC2 was read as HIF-2a block 18, TROY NFkB inh -7, HSP90 inh 2, aSyn 5UTR inh 10, TWEAK Fn14 block -5 and C8 TRAIL sens -2.
